Source: PubChem BioAssay
Sampled rows, rich in hits. Any-hit rate of the full collection: about 2.1%.
EWS-Fli block: EWS/Fli-driven NR0B1 reporter inhibitors, primary screen, A673 cells, NR0B1 luciferase, luminescence, MLPCN library | viability-normalised | inhibition, % at 12.6 µM | 0.67% of 350,000 active | AID 651661, 2012;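 active = mean inhibition of at least 50% after viability correction, with every replicate also passing that limit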;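 also: firefly luciferase signal divided by Alamar Blue viability fluorescence both relative to DMSO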
CF NFkB inh: inhibitors of PAF-induced NF-kB signaling, primary screen, cell-based, GFP fluorescence, uHTS | KKLEB NF-kB-GFP reporter, GFP fluorescence overnight | inhibition, % at 5 µM | 0.86% of 360,000 active;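 active = at least 50% inhibition at 5 µM, scaled per plate between neutral and stimulator controls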;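 also: PAF is a Pseudomonas aeruginosa culture filtrate used as stimulus; plate controls were PAF-stimulated DMSO wells for no effect and unstimulated DMSO wells for full effect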
HIF-2a inh: HIF-2a reporter inhibitors, primary screen, luminescence, 786-0 RCC cells; 786-0 RCC cells HIF-2a reporter, luciferase luminescence, overnight; inhibition, % at 18.8 µM; 0.72% of 360,000 active;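 active = inhibition of the luminescence signal of 40% or more relative to plate controls, in a single-dose primary screen at 18.75 µM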
KKLEB tox: cytotoxicity in KKLEB CF airway cells, primary screen, cytotoxicity control for CF NF-kB inhibitor project, cell-based, uHTS, fluorescence assay plates. 0.36% of 360,000 active. KKLEB CF airway cells viability, ATPlite luminescence, overnight; active compounds read low; cells stimulated with P. aeruginosa culture filtrate. AID 602141, 2011. activity change (cytotoxicity), % at 5 µM;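 active = corrected activity change at or below -50% at 5 µM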
PAX8 reporter: inhibitors of PAX8-driven TPO luciferase reporter, primary screen, RMG-I cells, single concentration; SteadyGlo, 24 h; inhibition, % at 12.6 µM; 1.2% of 360,000 active;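 active = mean replicate inhibition at least 60% with every replicate also reaching 60%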;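 also: luciferase light reporting Pax8 driven TPO promoter activity; plate controls were median of neutral control wells for no effect and mitoxantrone controls for full effect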
CF NFkB conf: inhibitors of PAF-induced NF-kB signaling, retest, confirmation, cell-based, GFP fluorescence, single concentration | shares compounds with CF NFkB inh | KKLEB CF airway cells, overnight | inhibition, % at 5 µM | 64% of 1,300 active; in the data active = inhibition above about 40%;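 also: stimulus PAF is a Pseudomonas aeruginosa filtrate and not platelet activating factor; plate controls were DMSO wells with stimulus for no effect and unstimulated DMSO wells for full effect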
An asterisk follows results filed as active; nt = no result shown.

SMILES | EWS-Fli block | CF NFkB inh | HIF-2a inh | KKLEB tox | PAX8 reporter | CF NFkB conf
CC(C)CC1C(=O)N(Cc2cn(Cc3ccco3)nn2)CCS(=O)(=O)N1Cc1ccc(-c2ccc(Cl)cc2)cc1 (stereo not given) | 25.4 | 64.6* | -4.9 | -23.1 | 0.2 | 41.3*
COc1cccc(-c2cnc3c(NC=O)cc(-c4ccc(S(C)(=O)=O)cc4)cn23)c1 | 0.6 | 31.0 | -16.4 | 3.3 | 39.0 | nt
O=C(CCS(=O)(=O)c1ccccc1)N(CCCN1CCOCC1)c1nc2ccccc2s1 | -62.8 | 72.8* | -141.4 | -21.5 | -6.6 | 54.9*
CC(C)(C)OC(=O)CC(S(=O)(=O)c1ccccc1)S(=O)(=O)c1ccccc1 | -4.7 | 85.5* | -80.0 | -16.4 | 85.9* | 25.3
O=C(CCN1CCC(c2ccccc2)C1)c1ccccc1 (stereo not given) | -4.4 | -16.0 | -8.5 | 15.0 | nt | nt
CSc1ccc(/C=C(\C#N)C(=O)NC2CCCCC2C)cc1 (stereo not given) | -7.7 | 53.3* | -1.7 | -28.6 | -11.4 | 17.3
CC(C)NC(=O)N(C)C[C@@H]1OCCCC[C@@H](C)Oc2ccc(NC(=O)CCC(F)(F)F)cc2C(=O)N([C@H](C)CO)C[C@@H]1C | nt | nt | nt | nt | -6.0 | nt
CCCNC(=O)C[C@@H]1CC[C@@H]2[C@H](COc3ccc(NC(=O)NC(C)C)cc3C(=O)N2C)O1 | -2.4 | nt | nt | nt | -3.1 | nt
CC(=O)N1CC(=O)N=C1SCC(=O)Nc1nc(C)c(-c2ccccc2)s1 | -11.4 | 50.9* | -90.8 | 19.8 | 1.7 | 60.2*
Fc1cccc(F)c1/C=N/Nc1ccccn1 | -50.1 | -35.1 | -196.7 | -0.3 | -35.2 | nt
CCCCNc1c(-c2cccc(-c3ccc(OC)cc3)c2)nc2ccc(C)cn12 | 9.5 | 68.3* | -162.9 | -23.3 | 4.8 | 91.2*
COc1ccc(-c2oc3ccc(-c4ccc(OC)nc4)cc3c2C#CC2(O)CCCCC2)cc1 | 25.9 | 64.4* | -1.9 | -37.1 | 22.8 | 54.2*
CCCCNC(=S)N(C)/N=C/c1ccc(OCC(=O)Nc2ccc(OC)cc2)c(OC)c1 | 19.9 | 54.0* | -16.1 | 8.3 | 56.6 | 36.0
O=C(C[C@H]1C[C@H]2c3cc(NS(=O)(=O)c4ccc(F)cc4)ccc3O[C@H]2[C@H](CO)O1)NC1CCCCC1 | 13.0 | nt | nt | nt | 30.2 | nt
CS(=O)(=O)c1ccc(C(=O)OCC(=O)Nc2cccnc2Cl)cc1[N+](=O)[O-] | nt | 90.5* | -0.5 | -31.3 | nt | 40.0
COc1ccc(-c2nc(NC(=O)c3ccc(OCC(=O)Nc4ccc(F)cc4)c(OC)c3)sc2C)cc1 | nt | 54.3* | 8.0 | -45.2 | 0.1 | 72.0*
CC(C)(C)c1ccc(C(=O)CC(Sc2ccc(Cl)cc2)C(=O)O)cc1 (stereo not given) | 4.5 | 88.1* | 25.9 | -15.9 | 5.7 | 4.0
C/C(=N\NC(=O)c1nn(C)cc1Br)c1cccc(NC(=O)C(C)(C)C)c1 | nt | -19.7 | -21.1 | 7.4 | nt | nt
CCCN(CCC)c1ncnc2nc[nH]c12 | -9.2 | 65.7* | 27.6 | -0.5 | -28.3 | 79.5*
COc1cc(CN2CC3(CCN(S(=O)(=O)c4cccc(F)c4)CC3)c3c([nH]c4cc(OC)ccc34)[C@@H]2CO)cc(OC)c1 | 7.1 | nt | nt | nt | 15.6 | nt
C[C@H]1CN([C@@H](C)CO)C(=O)c2cccc(NC(=O)c3cnccn3)c2O[C@H]1CN(C)C(=O)Nc1cccc2ccccc12 | 7.6 | nt | nt | nt | 8.9 | nt
CCOC(=O)c1[nH]c(C)c(C(=O)N2CCc3ccccc32)c1C | nt | 53.5* | 12.0 | -35.5 | nt | 56.8*
CCCCc1ccc(NC(=S)Nc2ccc(Nc3ccc(OC)cc3)cc2)cc1 | nt | 52.2* | -25.1 | -18.9 | 10.3 | 0.1
Cc1nn(C)cc1NC(=O)C[C@H]1CC[C@H]2[C@H](COc3ccc(NC(=O)Nc4cccc(Cl)c4)cc3C(=O)N2C)O1 | -4.7 | nt | nt | nt | 6.9 | nt
C[C@@]12CCC=C[C@H]1[C@H](c1ccc(C(F)(F)F)cc1)N(Cc1ccccc1)C2=O | 13.2 | 57.6* | 20.2 | -13.7 | 8.3 | 38.8
SMILES | EWS-Fli block | CF NFkB inh | HIF-2a inh | KKLEB tox | PAX8 reporter | CF NFkB conf
Cc1noc(C)c1NC(=O)N(C)C[C@H]1Oc2ccc(NC(=O)c3ccncc3)cc2C(=O)N([C@@H](C)CO)C[C@@H]1C | -2.6 | nt | nt | nt | nt | nt
C[C@H]1CN([C@@H](C)CO)C(=O)c2cccc(NC(=O)Nc3ccc4c(c3)OCO4)c2O[C@@H]1CN(C)C | -29.7 | nt | nt | nt | -68.7 | nt
CCNC(=O)C1(C)CCCN(Cc2ccc(-c3ccccc3)o2)C1 (stereo not given) | 9.1 | 57.8* | -30.3 | -2.6 | -24.3 | 63.4*
COc1cc(C(=O)CSc2nccn2C)cc(OC)c1OC | -29.4 | -11.4 | -14.4 | 1.6 | 1.7 | nt
COc1nc(N)c(C#N)c(-c2ccc(N(C)CCC#N)cc2)c1C#N | -9.4 | 58.7* | 21.2 | 1.6 | 41.3 | 75.4*
COc1ccc(CN(C)C[C@H]2Oc3c(NC(=O)Nc4ccc(C(F)(F)F)cc4)cccc3C(=O)N([C@H](C)CO)C[C@@H]2C)cc1 | 4.1 | nt | nt | nt | -1.2 | nt
CCCCCCc1cc2cc(C(=O)Nc3ccccc3OC)c(=O)oc2cc1O | nt | 53.6* | 9.2 | -42.4 | -0.1 | 55.3*
NC(c1ccccc1)c1csc(NC(=O)Nc2cccc(Cl)c2)n1 (stereo not given) | -0.4 | 58.7* | -27.8 | -0.6 | -32.0 | 59.3*
O=C(/C=C/c1ccco1)Nc1sc2c(c1C(=O)O)CCC2 | -54.2 | 12.1 | -196.3 | 0.0 | nt | nt
CCS(=O)(=O)Nc1ccc2c(c1)C(=O)N(C)C[C@H](OC)[C@H](C)CN(C)[C@@H](C)CO2 | -5.8 | nt | nt | nt | nt | nt
COc1ccc(-c2ccc(F)cc2)cc1[C@H]1[C@H]2C=CC[C@@H](C)[C@@H]2C(=O)N1Cc1ccccc1 | 15.8 | 75.1* | 11.2 | -1.9 | 7.9 | 35.4
O=C(O)CCSc1nc2ccccc2n1-c1ccccc1 | 11.2 | 56.1* | 26.9 | 23.5 | 2.7 | 19.4
COC(CN(C(=O)CCl)C(C(=O)NC1CCCCC1)c1ccc(Cl)cc1)OC (stereo not given) | -4.5 | 7.6 | 3.9 | -0.9 | 11.0 | nt
CCC(O)(CC)C(=O)NN(C(=O)CCl)c1ccccc1 | 16.7 | -7.0 | -0.2 | 2.0 | -19.1 | nt
O=C(Nc1ccc(NC(=O)c2ccccn2)cc1)C(=O)Nc1ccc2c(c1)OCCO2 | -19.3 | 55.4* | -14.8 | -47.1 | -2.1 | 11.4
Cc1cc(C(=O)Nc2cccc3c2O[C@H](CN(C)Cc2ccc(C(=O)O)cc2)[C@H](C)CN([C@@H](C)CO)C3=O)n(C)n1 | nt | nt | nt | nt | -5.1 | nt
C[C@@H]1CN([C@H](C)CO)C(=O)CCCn2cc(nn2)CO[C@@H]1CN(C)Cc1ccc2c(c1)OCCN2C | -3.6 | nt | nt | nt | 3.7 | nt
CCCN(C)C[C@H]1Oc2cc(C#CC3CCCC3)ccc2S(=O)(=O)N([C@H](C)CO)C[C@H]1C | -34.4 | nt | nt | nt | 7.2 | nt
CC(=O)c1c(C)[nH]c(C(=O)COC(=O)c2ccc(C)s2)c1C | -5.8 | 64.0* | -27.7 | 25.7 | -11.6 | 7.3
Cc1cccc(NC(=O)CN2C(=O)N/C(=C/c3ccc(C)o3)C2=O)c1 | nt | 3.7 | 19.0 | 0.7 | -0.2 | nt
COc1ccc(/C=C/C(=O)c2ccc([N+](=O)[O-])o2)cc1 | 41.4 | 51.1* | -18.6 | -19.3 | 31.2 | -203.3
COc1ccc(-c2cn[nH]c2-c2ccc(OCc3ccccc3F)cc2O)cc1OC | 22.4 | 59.5* | 19.8 | -22.3 | 17.3 | 60.5*
